# In PubChem BioAssay AID1117319 (Southern Research Institute, 2015):
# “And” between values parts separate entries of the source, which are not always exact repeats. Equal values may be shown once. Screen size: about 260,000 compounds; about 1,500 (0.58%) were called active. Inconclusive results (about 5%) are left out.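 The calls were made as follows: active = inhibition above a set limit at one or more doses, reproduced on every date tested; inconclusive = results disagree between test dates, or hit never tested in dose response; inactive = the rest.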 These entries were drawn from the full list. Results with a measured potency or affinity are listed apart.
# Molecular target: Virion infectivity factor (Human immunodeficiency virus type 1 group M subtype B (isolate BH10)) + Virion infectivity factor (Human immunodeficiency virus type 1 group M subtype B (isolate BRU/LAI)) + Virion infectivity factor (Human immunodeficiency virus type 1 group M subtype B (isolate PCV12)) + Virion infectivity factor (Human immunodeficiency virus type 1 group M subtype B (isolate HXB2)) + DNA dC->dU-editing enzyme APOBEC-3G (Homo sapiens) (UniProt P69720+P69721+P69722+P69723+Q9HC16)
# Test: inhibitors of Vif binding to APOBEC3G peptide, primary screen, biochemical, TR-FRET, GST-Vif 1-94, biotin-A3G peptide, dose response retest (AID 1117319);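 also: Vif residues 1-94 fused to GST binding biotinylated APOBEC3G peptide 110-148; 0% = full assay without inhibitor and 100% = GST in place of GST-Vif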
# Conditions: active compounds read high
row,Structure (SMILES),inhibition
1,O=C(CCOc1ccccc1)Nc1ccc([N+](=O)[O-])cc1,5.33% (inactive)
2,COc1ccc(NC(=O)CN(C)C(=O)c2cc(-c3ccc(Cl)cc3)nc3ccccc23)cc1,2.66% (inactive)
3,CN(CC(=O)Nc1cccc(F)c1)C(=O)c1cc(-c2ccccc2)nc2ccccc12,-4.43% (inactive)
4,COc1cccc(NC(=O)CN(C)C(=O)c2cc(-c3ccco3)nc3ccccc23)c1,23.7% (inactive)
5,CCOc1ccc(NC(=O)CN(C)C(=O)c2cc(-c3ccco3)nc3ccccc23)cc1OCC,-2.81% (inactive)
6,Cc1ccc(NC(=O)c2cc(-c3ccco3)nc3ccccc23)cc1S(=O)(=O)N1CCOCC1,32.6% (inactive)
7,COc1ccc(NC(=O)CN(C)C(=O)c2cc(-c3ccc(OC)cc3)nc3ccccc23)cc1,-5.94% (inactive)
8,COc1ccc(NC(=O)c2cc(C)nc3ccccc23)cc1S(=O)(=O)N1CCOCC1,-2.24% (inactive)
9,Cc1ccc(NC(=O)CN(C)C(=O)c2cc(-c3ccco3)nc3ccccc23)cc1,55.7% (inactive)
10,CC(=O)c1cccc(N/C=C\c2nnnn2-c2ccc(F)cc2)c1,-15.5% (inactive)
11,CCOC(=O)c1ccc(-c2c(C)cc3oc(=O)cc(-c4ccccc4)c3c2C)cc1,-7.8% (inactive)
12,COc1ccc(C(=O)c2ccc(N(C)C)cc2)c2ccccc12,-5.09% (inactive)
13,O=[N+]([O-])c1ccc2c(c1)c(-c1ccccc1)nc1nncn12,1.68% (inactive)
14,CC1=NN(c2cccc(F)c2)C(=O)/C1=C/c1ccc(N(C)C)cc1,7.52% (inactive)
15,CN(C)c1ccc(C=c2c3ccccc3n3c2c2c([n+]3C)CCCC2)cc1,26.6% (inactive)
16,CCN(CC)CC(O)Cn1c(C)c(-c2ccccc2)c2cc([N+](=O)[O-])ccc21 (stereo unspecified),-3.66% (inactive)
17,CN(C)c1ccc(C=O)c(Oc2ccccc2)c1,-6.28% (inactive)
18,Cc1cccc(C)c1NC(=O)C1CCCN(CCCc2ccccc2)C1 (stereo unspecified),3.24% (inactive)
19,COC(=O)c1ccc(CNC(=O)c2ccc(NS(=O)(=O)c3ccc4[nH]c(=O)[nH]c4c3)cc2)cc1,-7.35% (inactive)
20,CCOc1ccc(NC(=O)/C(C=Nc2ccccc2)=C(\C)O)cc1,-3.41% (inactive)
21,CCCc1nc(SCC(=O)N2CCCC2)c2ccccc2n1,-0.12% (inactive)
22,CC(C)(C)OC(=O)N(CCc1ccccc1)Cc1ccccc1OCc1cccc(NC(=O)C2CCCC2)c1,1.13% (inactive)
23,CN(C)CCCNC(=O)C[C@H]1C[C@H](C(=O)N2CCCCC2)[C@@]2(CCc3ccccc3)c3[nH]c4ccc(Cl)cc4c3CCN2C1=O,3.82% (inactive)

row,Structure (SMILES),inhibition
1,O=C1CC(c2ccccc2)CC(O)=C1C=Nc1ccccc1Cl (stereo unspecified),-5.59% (inactive)
2,CC(C)C(=O)N1CCN(CCN=CC2=C(O)CC(c3ccco3)CC2=O)CC1 (stereo unspecified),-5.81% (inactive) and 11.7% (inactive)
3,O=C1CC(c2ccco2)CC(O)=C1C=Nc1ccccc1-c1ccccc1 (stereo unspecified),18.4% (inactive)
4,Cc1ccc(N=CC2=C(O)CC(c3ccco3)CC2=O)cc1 (stereo unspecified),14.7% (inactive)
5,Cc1[nH]nc(N=CC2=C(O)CC(c3ccco3)CC2=O)c1-c1ccc(Cl)cc1 (stereo unspecified),8.53% (inactive)
6,CCc1ccc(N=CC2=C(O)CC(c3ccco3)CC2=O)cc1 (stereo unspecified),-1.68% (inactive)
7,O=C1CC(c2ccco2)CC(O)=C1C=NCCN1CCN(C(=O)Nc2ccc(Cl)cc2)CC1 (stereo unspecified),-5.15% (inactive)
8,O=C1CC(c2ccco2)CC(O)=C1C=NCCN1CCNCC1 (stereo unspecified),31.7% (inactive)
9,COc1cccc(NC(=O)CC(C)=O)c1,3.45% (inactive)
10,CCNc1nc(NC(C)(C)C)nc(SCC(N)=O)n1,-9.57% (inactive)
11,O=C(CN(Cc1cccs1)C(=O)CSc1nnc(COc2ccccc2)o1)NC1CCCCC1,3.54% (inactive)
12,COc1ccc(C)cc1NC(=S)N1CCN(c2ncccn2)CC1,6.81% (inactive)
13,CC1CCN(S(=O)(=O)c2ccc(C(C)C)cc2)CC1,-4.55% (inactive)
14,Cc1cn([C@H]2C[C@H](O)[C@@H](CCC(=O)NCc3ccco3)O2)c(=O)[nH]c1=O,3.31% (inactive)
15,Cc1cc(NC(=O)c2cc(-c3ccc(O)cc3)on2)no1,-3.11% (inactive)
16,C=CCSc1nc2sc(C)c(C)c2c(=O)n1CC=C,-3.91% (inactive)
17,O=C1C2CCCN2C(c2ccccc2)N1c1ccc(Cl)cc1 (stereo unspecified),15.8% (inactive)
18,COc1cc(C2N(c3ccccn3)C(=O)C3CCCN32)cc(OC)c1OC (stereo unspecified),-8.96% (inactive)
19,COc1ccc(N2C(=O)C3CCCN3C2c2cccs2)cc1 (stereo unspecified),-1.1% (inactive)
20,O=C1C2CCCN2C(c2cccs2)N1c1ccc(Cl)cc1 (stereo unspecified),-1.78% (inactive)
21,O=C(CNC(=O)c1ccc(Br)o1)Nc1cccc(S(=O)(=O)N2CCOCC2)c1,1.25% (inactive)
22,CC1CCCCC1NC(=O)c1c(O)nc2ccccn2c1=O (stereo unspecified),-12.1% (inactive)
23,COc1ccc(C(=O)Nc2ccc3c(c2)OCCO3)c(OC)c1,1.98% (inactive)

row,Structure (SMILES),inhibition
1,Cc1ccc(C(=O)n2ncn(C)c2=S)cc1,-5.15% (inactive)
2,COC(=O)CN1C(=O)COc2ccc(S(=O)(=O)N3CCCCC3)cc21,-2.76% (inactive)
3,Nc1cccc2nc3ccccc3cc12,11.9% (inactive)
4,Cc1cc(N)c2ccccc2n1,3.24% (inactive)
5,O=C(CN1CCC(C(=O)c2ccc3c(c2)OCCO3)CC1)Nc1ccccc1F,2.56% (inactive)
6,COc1cccc(C2NC(=O)c3ccccc3O2)c1OC (stereo unspecified),-1.95% (inactive)
7,Cc1cc(-c2nnc(CCC(=O)N(CC3CC3)CC3CCCO3)o2)no1 (stereo unspecified),0.72% (inactive)
8,Cc1ccc(-c2cc(C(=O)Nc3c(C)n(C)n(-c4ccccc4)c3=O)[nH]n2)c(O)c1,23.2% (inactive)
9,CC(=O)N1CCN(c2ccc(NCc3cccc4ccccc34)cc2)CC1,28.3% (inactive)
10,O=C(c1ccccc1)N1CCN(c2ccc(NCc3ccc4c(c3)OCO4)cc2)CC1,21.7% (inactive)
11,CC(=O)N1CCN(c2ccc(NC(=O)c3ccc4c(c3)OCO4)cc2)CC1,18.3% (inactive)
12,CC(=O)Nc1ccc(N2CCN(C(C)=O)CC2)cc1,24.9% (inactive)
13,Nc1c(C(=O)CSc2nccn2-c2ccc(Cl)cc2)c(=O)[nH]c(=O)n1C1CC1,-3.47% (inactive)
14,CC1CCN(CCCCOc2cccc(Br)c2)CC1,-0.02% (inactive)
15,COc1cccc(NC(=O)N(C)C[C@H]2OCc3cnnn3CCCC(=O)N([C@H](C)CO)C[C@@H]2C)c1,-12.7% (inactive)
16,COc1ccc(Oc2cccc(Cl)c2CNC(=O)CSCC(=O)O)cc1,7.24% (inactive)
17,COc1ccc(NC(=O)Cc2c[nH]c3ccccc23)cc1S(=O)(=O)N1CCOCC1,-3.49% (inactive)
18,Cc1c(NC(=O)C(C)N2C(=O)C3C4C=CC(C4)C3C2=O)c(=O)n(-c2ccccc2)n1C (stereo unspecified),-0.22% (inactive)
19,COc1ccc(C(=O)Cn2nnc(-c3ccccc3NC(=O)C3CCCCC3)n2)cc1,-3.13% (inactive)
20,Cc1ccc(OCCCN2C(=O)C(=O)c3cc(C)ccc32)cc1,-4.93% (inactive)
21,Cn1nnnc1SCCNS(=O)(=O)c1ccccc1,2.62% (inactive)
22,Cc1ccc(Nc2cnn(C34CC5CC(CC(CC(=O)O)(C5)C3)C4)c(=O)c2Cl)cc1,-0.2% (inactive)
23,Cc1cccc(Nc2cnn(C34CC5CC(CC(CC(=O)O)(C5)C3)C4)c(=O)c2Cl)c1,5.69% (inactive)

row,Structure (SMILES),inhibition
1,O=c1[nH]nc(Cc2ccc3ccccc3n2)c2ccccc12,-4.55% (inactive)
2,COC(=O)N1CCN(c2ccc(C(C)=O)cc2)CC1,5.12% (inactive)
3,Cc1ccc(NC(=O)C2CCCN(S(=O)(=O)c3cnc[nH]3)C2)c(Br)c1 (stereo unspecified),1.69% (inactive)
4,COc1ccc(C(=O)Nc2nc(CC(=O)NCCc3cccc(OC)c3)cs2)cc1,0.4% (inactive)
5,COc1cc(O)cc(/C=C/c2ccccc2)c1,6.25% (inactive)
6,COc1cc(/C=C/c2ccc(O)cc2)cc(OC)c1,0.21% (inactive)
7,CNS(=O)(=O)c1cccc(C(=O)OCC(=O)NC(C)CCc2ccccc2)c1 (stereo unspecified),1.38% (inactive)
8,COC(=O)c1ccc(-n2nnnc2SC)cc1,6.93% (inactive)
9,CCOc1ccc(NC(=O)N[C@@H](Cc2ccccc2)C(=O)O)cc1,3.58% (inactive)
10,O=C(CC1Nc2cccc3cccc(c23)NC1=O)Nc1ccc(F)cc1 (stereo unspecified),19.5% (inactive)
11,CC(=O)Nc1ccc(NC(=O)CC2Nc3cccc4cccc(c34)NC2=O)cc1 (stereo unspecified),18% (inactive)
12,Cc1ccc(C)c(CSc2nnc(C)c(=O)[nH]2)c1,-5.37% (inactive)
13,Cc1nn(CC#N)c(=O)n1-c1ccc(F)cc1,0.42% (inactive)
14,O=C(CCS(=O)(=O)c1ccc(Br)cc1)N1CCN(c2ccc(Cl)cc2)CC1,5.94% (inactive)
15,O=C(CCS(=O)(=O)c1ccc(Cl)cc1)N1CCN(c2ccc(F)cc2)CC1,-4.61% (inactive)
16,COc1ccc(CCN2CCCn3c2nc2c3c(=O)n(CC(N)=O)c(=O)n2C)cc1OC,-0.32% (inactive)
17,NS(=O)(=O)c1ccc(Cl)cc1[N+](=O)[O-],-11.6% (inactive)
18,O=C1CCC(=O)N1CN(C(=O)c1ccco1)c1ccc(Cl)c(Cl)c1,3.26% (inactive) and 3.71% (inactive)
19,COc1ccc(N(CN2C(=O)C3CC=CCC3C2=O)C(=O)c2ccco2)cc1 (stereo unspecified),18.2% (inactive)
20,CCc1nn2c(=O)cc(COc3ccc(/C=C4\C(=N)N5N=C(C)SC5=NC4=O)cc3)nc2s1,-5.78% (inactive)
21,Oc1c(CN2CCOCC2)ccc(CN2CCOCC2)c1O,30.9% (inactive)
22,Oc1c(CN2CCOCC2)cc(CN2CCOCC2)c(O)c1CN1CCOCC1,4.15% (inactive)
